# PubChem BioAssay (NCATS)
# Where “and” joins values, the source holds several entries; their conditions need not be identical. Equal entries are not always repeated. Inconclusive results are not listed. Where a call stands in place of a potency, no number is given. Calls of active or inactive are those of the source. Calls follow the shape of the dose curve; as a rule, active = well fitted curve in the direction sought with a large enough effect; inconclusive = small, poorly fitted or top-dose-only effect, or another doubt; inactive = no such curve, though single readings can be large; an effect the other way counts as inactive or inconclusive.
# Legend:
# [1] = P-glycoprotein substrates identified in KB-8-5-11 adenocarcinoma cell line, qHTS therapeutic library screen (AID 1346987); also: nearly all actives have a fitted effect of over 65% in size
# In short: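 P-gp-mediated resistance screen: KB-8-5-11 cells treated 72 h with compounds in dose-response. CellTiter-Glo viability.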
# [2] = NS1 protein of Zika virus - qHTS assay to identify small molecule inhibitors in human HEK 293 cells (AID 1347053); also: nearly all actives have a fitted effect of over 55% in size
# In short: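 Inhibition of NS1 expression was scored in HEK 293 cells given compound 1 h ahead of MR766 virus (MOI = 0.5). Following 24 h at 37 C, two anti-NS1 antibodies generated a TR-FRET signal, scaled between uninfected and infected controls.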
# [3] = qHTS of pediatric cancer cell lines to identify multiple opportunities for drug repurposing: Primary screen for TC32 cells (AID 1347089); also: nearly all actives have a fitted effect of over 60% in size
# In short: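 Luminescent ATP read-out (CellTiter-Glo) of metabolically active TC32 cells after 48 h exposure. Concentration-response curves came from 11-point (MIPE, 0.78 nM–46 µM) or 8-point (NPC, 0.59 nM–46 µM) primary titrations; follow-up used 11 points.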
# [4] = qHTS of pediatric cancer cell lines to identify multiple opportunities for drug repurposing: Primary screen for DAOY cells (AID 1347090); also: nearly all actives have a fitted effect of over 55% in size
# In short: (§1)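 Viability measured as metabolically active cells via CellTiter-Glo luminescence following 48 hours of compound exposure, 11-point dilutions in confirmatory testing. 500-1,000 cells/well plated 5 hours before dosing; controls were DMSO and 2.3 µM bortezomib.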
# [5] = qHTS of pediatric cancer cell lines to identify multiple opportunities for drug repurposing: Primary screen for SJ-GBM2 cells (AID 1347091)
# In short: as §1
# [6] = qHTS of pediatric cancer cell lines to identify multiple opportunities for drug repurposing: Primary screen for A673 cells (AID 1347092); also: nearly all actives have a fitted effect of over 45% in size
# In short: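 Cell viability of A673 measured by CellTiter-Glo ATP luminescence after 48 hours compound exposure. Dilution series spanned 0.78 nM to 46 µM (MIPE, 11-point) or 0.59 nM to 46 µM (NPC, 8-point); bortezomib 2.3 uM positive control.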
# [7] = qHTS of pediatric cancer cell lines to identify multiple opportunities for drug repurposing: Primary screen for SK-N-MC cells (AID 1347093)
# In short: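 Metabolically active cells were quantified by ATP-dependent luminescence (CellTiter-Glo, 15 min at room temperature) following 48 h treatment. Cells had been plated at 500-1,000 per well and settled for 5 h beforehand.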
# [8] = qHTS of pediatric cancer cell lines to identify multiple opportunities for drug repurposing: Primary screen for BT-37 cells (AID 1347094)
# In short: (§2)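 Quantitative HTS format: each compound titrated (MIPE 11 points from 0.78 nM, NPC 8 points from 0.59 nM) onto cells plated 5 hours earlier. After 48 h at 37 degrees C, CellTiter-Glo luminescence was recorded.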
# [9] = qHTS of pediatric cancer cell lines to identify multiple opportunities for drug repurposing: Primary screen for U-2 OS cells (AID 1347096); also: nearly all actives have a fitted effect of over 50% in size
# In short: (§3)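 Viability after 48 h compound treatment at 37C, 500-1,000 cells/well, read as ATP luminescence with CellTiter-Glo. Primary screens used 11-point (MIPE, 0.78 nM-46 µM) or 8-point (NPC, 0.59 nM-46 µM) final concentrations; follow-up screens used 11-point dilutions.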
# [10] = qHTS of pediatric cancer cell lines to identify multiple opportunities for drug repurposing: Primary screen for Saos-2 cells (AID 1347097); also: nearly all actives have a fitted effect of over 40% in size
# In short: as §2
# [11] = qHTS of pediatric cancer cell lines to identify multiple opportunities for drug repurposing: Primary screen for SK-N-SH cells (AID 1347098); also: nearly all actives have a fitted effect of over 65% in size
# In short: (§4)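 Cells (500-1,000/well) rested 5 h, then received compounds for 48 h; metabolically active cells were measured by CellTiter-Glo luminescence. Final concentrations spanned up to 46 µM (MIPE, 11-point) or 0.59 nM-46 µM (NPC, 8-point) in primary screens, 11-point in follow-ups.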
# [12] = qHTS of pediatric cancer cell lines to identify multiple opportunities for drug repurposing: Primary screen for NB1643 cells (AID 1347099); also: nearly all actives have a fitted effect of over 50% in size
# In short: as §2
# [13] = qHTS of pediatric cancer cell lines to identify multiple opportunities for drug repurposing: Primary screen for LAN-5 cells (AID 1347100)
# In short: as §3
# [14] = qHTS of pediatric cancer cell lines to identify multiple opportunities for drug repurposing: Primary screen for BT-12 cells (AID 1347101); also: nearly all actives have a fitted effect of over 25% in size
# In short: as §4
# [15] = qHTS of pediatric cancer cell lines to identify multiple opportunities for drug repurposing: Primary screen for Rh18 cells (AID 1347102); also: nearly all actives have a fitted effect of over 65% in size
# In short: as §3
# [16] = qHTS of pediatric cancer cell lines to identify multiple opportunities for drug repurposing: Primary screen for NB-EBc1 cells (AID 1347095)
# In short: as §2
# Potency is read from the fitted curve at half-maximal effect.
SMILES,Potency [1],Potency [2],Potency [3],Potency [4],Potency [5],Potency [6],Potency [7],Potency [8],Potency [9],Potency [10],Potency [11],Potency [12],Potency [13],Potency [14],Potency [15],Potency [16]
CC(=O)N[C@H]1[C@@H]([C@H](O)[C@H](O)CO)OC(C(=O)O)=C[C@@H]1N=C(N)N,inactive,inactive,inactive,inactive,inactive,inactive,inactive,inactive,inactive,inactive,inactive,inactive,inactive,inactive,inactive,
C[C@H](CCC(=O)O)[C@H]1CC[C@H]2[C@@H]3[C@H](O)C[C@@H]4C[C@H](O)CC[C@]4(C)[C@@H]3CC[C@]12C,inactive,inactive,inactive,inactive,inactive,inactive,inactive,,inactive,inactive,inactive,,inactive,inactive,inactive,
O=C(NC1CC1)c1cccc(-c2ccc3c(NC(=O)C4CC4)n[nH]c3c2)c1,inactive,inactive,9300 nM (active),1180 nM (active),13200 nM (active),372 nM (active),372 nM (active),3430 nM (active),,2960 nM (active),1710 nM (active),935 nM (active),2090 nM (active),3850 nM (active),2960 nM (active),
OC[C@H]1OC(O)C[C@@H](O)[C@H]1O (some centres undefined),inactive,inactive,inactive,inactive,inactive,inactive,inactive,,inactive,inactive,inactive,inactive,inactive,inactive,inactive,inactive
Oc1cc2c(cc1O)C1c3ccc(O)c(O)c3OCC1(O)C2 (centres undefined),inactive,inactive,inactive,inactive,inactive,inactive,,inactive,inactive,inactive,inactive,inactive,inactive,inactive,inactive,
NC(=O)c1ncn([C@@H]2O[C@H](CO)[C@@H](O)[C@@H]2O)c1N,inactive,inactive,inactive,inactive,inactive,inactive,,inactive,inactive,,inactive,inactive,inactive,inactive,inactive,inactive
COc1cc([C@@H]2c3cc4c(cc3[C@H](O)[C@H]3COC(=O)[C@@H]23)OCO4)cc(OC)c1OC,418 nM (active),264 nM (active),739 nM (active),118 nM (active),66.2 nM (active),93.5 nM (active),74.3 nM (active),,,118 nM (active),inactive,,83.3 nM (active),273 nM (active),inactive,
COc1ccc(Nc2nccc(NCCO)n2)cc1,inactive,inactive,inactive,inactive,inactive,inactive,,inactive,inactive,inactive,inactive,,inactive,inactive,inactive,inactive
CCCCCCCCCCCC(CC1OC(=O)C1CCCCCC)OC(=O)C(CC(C)C)NC=O (centres undefined),inactive,inactive,inactive,inactive,9350 nM (active),inactive,,inactive,inactive,14800 nM (active),,,inactive,inactive,inactive,18700 nM (active)
Cn1cc(-c2ccc3ncc(Cc4ccc5ncccc5c4)n3n2)cn1,inactive,inactive,inactive,inactive,9.3 nM (active),inactive,,inactive,inactive,,inactive,inactive,inactive,inactive,inactive,
COC(=O)[C@@H]1CC2=CC(=O)CC[C@]2(C)[C@@]23O[C@@H]2C[C@@]2(C)[C@H](CC[C@@]24CCC(=O)O4)[C@@H]13,inactive,inactive,inactive,inactive,inactive,inactive,inactive,,inactive,inactive,inactive,inactive,inactive,inactive,inactive,inactive
O=C(O)[C@H](CC(=O)N1C[C@@H]2CCCC[C@H]2C1)Cc1ccccc1,inactive,inactive,inactive,inactive,inactive,inactive,,inactive,inactive,inactive,,inactive,inactive,inactive,inactive,inactive
COc1ccc(C[C@@H](C)[C@@H](C)Cc2ccc(OC)c(OC)c2)cc1OC,7430 nM (active),833 nM (active),9300 nM (active),235 nM (active),418 nM (active),935 nM (active),833 nM (active),968 nM (active),,1050 nM (active),inactive,,187 nM (active),863 nM (active),inactive,118 nM (active)
CN(C)c1ccc2cc(C(=O)N[C@@H](CCCN=C(N)CCl)C(=O)NCc3ccccc3)ccc2c1,inactive,inactive,inactive,7430 nM (active),20900 nM (active),469 nM (active),3320 nM (active),,,14800 nM (active),21500 nM (active),14800 nM (active),1050 nM (active),24300 nM (active),20900 nM (active),
CC(C)N(CC[C@H](c1ccccc1)c1cc(CO)ccc1O)C(C)C,inactive,inactive,inactive,inactive,inactive,inactive,,inactive,inactive,inactive,,inactive,inactive,inactive,inactive,
Cc1ncc(-c2ccnc(Nc3ccc(S(C)(=O)=O)cc3)n2)n1C(C)C,7.43 µM (active) and 13 µM (active),4690 nM (active),13100 nM (active),4690 nM (active),1320 nM (active),935 nM (active),2350 nM (active),6110 nM (active),,,,2350 nM (active),,3850 nM (active),,2350 nM (active)
CCCc1nc(C(C)(C)O)c(C(=O)O)n1Cc1ccc(-c2ccccc2-c2nn[nH]n2)cc1,inactive,inactive,inactive,inactive,inactive,inactive,,inactive,inactive,inactive,,,inactive,inactive,inactive,inactive
NC(=O)c1ncn([C@@H]2O[C@H](CO)[C@@H](O)[C@@H]2O)c1O,inactive,inactive,inactive,inactive,inactive,inactive,inactive,inactive,inactive,inactive,inactive,inactive,inactive,inactive,inactive,
OCCN1C[C@H](O)[C@@H](O)[C@H](O)[C@@H]1CO,inactive,inactive,inactive,inactive,inactive,9350 nM (active),inactive,19300 nM (active),inactive,inactive,inactive,inactive,,,inactive,
CC[C@H]1OC(=O)[C@H](C)[C@@H](O[C@H]2C[C@@](C)(OC)[C@@H](O)[C@H](C)O2)[C@H](C)[C@@H](O[C@@H]2O[C@H](C)C[C@H](N(C)C)[C@@H]2O)[C@](C)(OC)C[C@@H](C)C(=O)[C@H](C)[C@@H](O)[C@]1(C)O,inactive,inactive,inactive,inactive,inactive,inactive,,inactive,inactive,inactive,,,inactive,inactive,inactive,inactive
OCC(O)C(O)C(O)CO (centres undefined),inactive,inactive,inactive,inactive,inactive,inactive,inactive,,inactive,,,inactive,inactive,inactive,inactive,inactive
CC(Oc1ccc(O)cc1)(P(=O)(O)O)P(=O)(O)O,inactive,inactive,inactive,inactive,inactive,inactive,,inactive,inactive,inactive,inactive,inactive,inactive,inactive,inactive,inactive
CCOC(=O)N1CCN([N+]([O-])=NOc2ccc([N+](=O)[O-])cc2[N+](=O)[O-])CC1,inactive,inactive,inactive,18700 nM (active),8330 nM (active),9350 nM (active),8330 nM (active),15300 nM (active),,18700 nM (active),27100 nM (active),,11800 nM (active),,,5260 nM (active)
COc1cc(OC)c(NC(=O)Nc2cc(C)on2)cc1Cl,inactive,inactive,inactive,inactive,inactive,inactive,,inactive,inactive,,inactive,,inactive,inactive,inactive,
CCc1cnn2c(NCc3ccc[n+]([O-])c3)cc(N3CCCC[C@@H]3CCO)nc12,235 nM (active),148 nM (active),131 nM (active),37.2 nM (active),23.5 nM (active),14.8 nM (active),29.6 nM (active),38.5 nM (active),,23.5 nM (active),38.3 nM (active),,,43.2 nM (active),,18.7 nM (active)
C=C[C@@H]1CN2CCC1C[C@H]2[C@H](O)c1ccnc2ccc(OC)cc12 (some centres undefined),inactive,inactive,inactive,inactive,inactive,inactive,,inactive,inactive,inactive,inactive,,inactive,inactive,inactive,inactive
COC[C@H](NC(=O)c1cnc(C)s1)C(=O)N[C@@H](COC)C(=O)N[C@@H](Cc1ccccc1)C(=O)[C@@]1(C)CO1,3720 nM (active),1180 nM (active),587 nM (active),296 nM (active),66.2 nM (active),93.5 nM (active),29.6 nM (active),273 nM (active),372 nM (active),662 nM (active),541 nM (active),132 nM (active),132 nM (active),432 nM (active),187 nM (active),
